# Screens deposited in PubChem BioAssay by several laboratories.
# APOBEC3A inh = blocks human APOBEC3A ssDNA deamination; recombinant A3A, FAM/TAMRA ssDNA deamination fluorescence; inhibition, % at 20 µM; hit rate 0.41% among 330,000; AID 493011;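 active means at least 40% inhibition at 20 µM here, with at most 30% in a related deaminase screen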;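 further: plate controls were A3A with DMSO for no effect and wells lacking A3A enzyme for full effect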
# Target sequence (P31941 whole entry, looked up): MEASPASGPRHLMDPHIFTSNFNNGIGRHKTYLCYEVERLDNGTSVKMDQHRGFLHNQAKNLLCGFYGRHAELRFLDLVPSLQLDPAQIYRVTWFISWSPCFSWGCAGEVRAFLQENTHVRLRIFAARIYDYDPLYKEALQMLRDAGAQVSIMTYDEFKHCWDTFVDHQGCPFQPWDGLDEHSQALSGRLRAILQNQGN
# M18AAP inhibitor = blocks P. falciparum M18 aspartyl aminopeptidase; hit rate 1.2% among 290,000; recombinant PfM18AAP, H-Glu-NHMec fluorogenic cleavage; AID 1822; inhibition, % at 7.35 µM;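 active means inhibition above the campaign mean inhibition over all tested compounds plus 3 SD, cut at about 28% in these data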;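 further: 0% = plate median of test compound wells and 100% = 2 mM ZnCl2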
# A3G deaminase = APOBEC3G (human) deaminase inhibition. Q9HC16. inhibition, % at 20 µM. AID 493012. recombinant A3G, ssDNA deamination FAM/TAMRA fluorescence. hit rate 0.28% among 330,000;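 active means inhibition of at least 40% at 20 µM, with no more than 30% in the related APOBEC3A deaminase screen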;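 further: plate controls were DMSO wells with A3G for no effect and wells lacking A3G enzyme for full effect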
# CR mimetic SO = caloric restriction mimetics inhibiting age-related superoxide in yeast; S. cerevisiae aged cells, superoxide DHE fluorescence; hits give low values; hit rate 0.18% among 330,000; superoxide response (% of plate mean), % at 10 µM; AID 2690;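 active means superoxide response under a set limit, about three screen SD below normal, cut at about 65% in these data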;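 further: yeast aged for seven days with compound at 30 °C before DHE staining; 100% = average MFI of all compound-treated wells on the plate with controls excluded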
# PfG6PD inh = PfG6PD (Plasmodium falciparum) enzyme inhibition | PfGluPho enzyme, NADPH resazurin-diaphorase fluorescence | inhibition, % at 20 µM | hit rate 0.78% among 350,000;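 active means inhibition reaching at least a set limit at 20 µM in the primary screen, cut at about 59% in these data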;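 further: 0% = DMSO wells with substrate and 100% = DMSO wells lacking glucose-6-phosphate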
# A3A conf = confirmation of human APOBEC3A DNA deaminase inhibitors. shares compounds with APOBEC3A inh. recombinant A3A, ssDNA deaminase UDG fluorescence assay. inhibition, % at 20 µM. hit rate 63% among 1,400. AID 493151;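 active means inhibition reaching a set limit, 80% of the first screen's cutoff, at 20 µM in any replicate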;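 further: plate controls were DMSO wells with A3A for no effect and wells lacking A3A enzyme for full effect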
# UDG A3A counter = UDG inhibition in APOBEC3A counter-screen; shares compounds with APOBEC3A inh; UDG counterscreen, FAM/TAMRA uracil oligo fluorescence; inhibition, % at 20 µM; 1,000 tested, under 10 active; call rule not given here
# The depositor's hits bear a star; x = not tested or not shown. Sampled rows, rich in hits. Any-hit rate of the full collection: about 2.4%.
SMILES,APOBEC3A inh,M18AAP inhibitor,A3G deaminase,CR mimetic SO,PfG6PD inh,A3A conf,UDG A3A counter
O=C1c2cccc3cccc(c23)C(=O)N1Cc1ccccn1,x,x,x,x,-1.1,x,x
CCC(Oc1ccccc1OC)C(=O)Nc1ccc2c(c1)OCCO2 (stereo unspecified),x,-17.5,x,101.6,-0.9,57.3*,x
O=C1c2ccccc2C(=O)c2c(O)c(O)cc(O)c21,5.3,x,0.7,118.6,14.0,x,x
COC(=O)C1=C(C)N(Cc2ccccc2)C(=S)N[C@H]1c1ccccc1,-5.1,3.8,-6.5,99.3,-12.4,x,x
Cc1ccc2nc3c(nc2c1C)C(O)=C3O,65.4*,-2.2,-4.1,95.2,-15.9,6.9,8.0
CCC(/C=C1\Sc2ccc(OC)cc2N1CC)=C\c1sc2ccc(OC)cc2[n+]1CCCS(=O)(=O)[O-],2.3,22.6,-2.5,89.7,17.0,x,x
COc1ccc(N(CC(=O)NCc2ccc(F)cc2)C(=O)c2snc(C(N)=O)c2N)cc1,-3.6,-1.9,-7.5,96.5,-8.0,x,x
COc1ccc(Cl)cc1N(CC(=O)Nc1ccc2c(c1)OCO2)S(C)(=O)=O,41.8*,2.0,3.2,95.7,10.6,7.6,x
O=C(CNc1ccc(Br)cc1)NC(=O)NC1CCCCC1,-4.8,x,-4.3,x,19.7,x,x
CCc1nnc(NC(=O)c2ccc(S(=O)(=O)N(CC)Cc3ccccc3)cc2)o1,1.0,-1.1,3.0,100.0,-31.2,x,x
COc1ccc(-c2nnc3sc(C4CCCCC4)nn23)cc1OC,49.4*,-2.8,16.3,103.1,3.8,30.4,x
O=C1c2ccccc2C(=O)N1OS(=O)(=O)c1ccccc1,x,-7.5,x,110.9,x,x,x
Cc1cc(C)c(CSc2ncnc3nc[nH]c23)c(C)c1,52.6*,-5.2,9.4,96.9,-8.3,10.1,x
CCCCn1nc(NC(=O)COC)c2cc3ccc(C)cc3nc21,46.9*,-14.5,14.9,98.7,7.2,66.7*,5.6
O=C(O)COc1ccc(/C=N/NC(=O)C2CCCN2S(=O)(=O)c2ccc(Cl)cc2)cc1 (stereo unspecified),51.1*,1.6,3.6,112.2,12.1,13.1,x
COc1ccc(CCNC(=S)NC2CCN(Cc3ccccc3)CC2)cc1,-0.7,-1.8,-0.8,107.2,22.3,x,x
COc1ccc(C(=O)N/C(=C\c2cn(S(=O)(=O)N(C)C)c3ccccc23)C(=O)N2CCCC2)cc1,x,x,x,x,7.2,x,x
CCCn1nc(NC(=O)COC)c2cc3cc(C)ccc3nc21,52.7*,-16.5,27.8,112.0,-0.7,57.8*,-2.0
C=CCn1c(C)csc1=Nc1ccc(C(=O)O)cc1,3.6,1.1,-11.1,95.6,-13.5,x,x
CCN(CC(=O)NC1CCS(=O)(=O)C1)S(=O)(=O)c1ccccc1Cl (stereo unspecified),-1.0,0.1,-8.4,97.7,-1.8,x,x
CCn1ncc(-c2ccnc3cc(C(=O)O)nn23)c1C,94.1*,1.0,-13.5,100.3,34.9,76.6*,-2.7
O=C(CSc1nccc(=O)[nH]1)NCc1ccco1,48.8*,1.7,17.6,96.8,3.4,35.0*,-0.2
C[N+](C)(C)CCCNC(=O)c1ccc(/C=N/O)nc1,41.4*,4.2,14.7,98.2,-5.0,71.9*,0.7
COc1ccc(C2C(C(C)=O)=C(C)N=c3s/c(=C\c4ccc5c(c4)OCO5)c(=O)n32)c(OC)c1 (stereo unspecified),50.1*,5.6,3.6,106.7,3.1,9.0,x
CC(=O)Nc1cccc(C(=O)OCC(=O)Nc2c(C)nn(-c3ccccc3)c2C)c1,52.4*,x,0.5,104.6,-8.1,2.4,x
SMILES,APOBEC3A inh,M18AAP inhibitor,A3G deaminase,CR mimetic SO,PfG6PD inh,A3A conf,UDG A3A counter
CCOC(=O)CC1(C)OCC(C[N+]2(C)CCCCC2)O1 (stereo unspecified),78.0*,3.3,16.1,102.8,13.7,80.6*,-2.7
CN(C)CCN1C(=O)C(=O)/C(=C(/O)c2ccccc2)C1c1ccccc1F (stereo unspecified),72.0*,-4.7,-3.7,97.2,-3.2,-4.9,1.2
CC(=O)COC(=O)C1CCN(S(=O)(=O)c2cc([N+](=O)[O-])ccc2Cl)CC1,27.1,5.1,0.7,107.7,20.1,x,x
CN(Cc1ccccc1)C1=CC(=[N+]2CCCCC2)CC(C)(C)C1,67.6*,3.0,20.3,103.2,-7.6,72.6*,-2.3
O=[N+]([O-])c1ccc(C[n+]2cccc3ccccc32)cc1,42.8*,-11.3,2.9,110.5,3.6,52.9*,-1.8
COc1ccc(CN2C[C@]3(CO)O[C@@H](CO)C[C@@H]3S2(=O)=O)cc1,2.0,x,1.2,105.7,2.1,x,x
CCn1c2ccccc2c(=O)c2ccccc21,64.4*,5.3,16.5,81.1,-8.5,18.5,x
O=C(NCCc1ccccc1)c1cc2ncc(Br)cn2n1,75.9*,-6.2,-3.1,100.1,-12.5,44.2*,3.6
